# Laboratory results: PubChem BioAssay AID434927 (Sanford-Burnham Center for Chemical Genomics, 2010)
# The source made the active and inactive calls.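 Rule for the calls: active = inhibition above about 23% in any of six single-dose repeats (limit read from the data); inactive = the rest.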
# Biological target: Intestinal-type alkaline phosphatase (Homo sapiens) (UniProt P09923)
# Test: human IAP inhibitors, confirmation, biochemical, luminescence, single concentration, uHTS hits (AID 434927);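 note: plate controls were DMSO wells with enzyme for no effect and wells lacking enzyme for full effect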
# Settings: purified human IAP, CDP-Star luminescence, 30 min; at 8.3 µM; stronger effect = higher value
# Sequence of Intestinal-type alkaline phosphatase (Homo sapiens) (P09923 whole entry, looked up): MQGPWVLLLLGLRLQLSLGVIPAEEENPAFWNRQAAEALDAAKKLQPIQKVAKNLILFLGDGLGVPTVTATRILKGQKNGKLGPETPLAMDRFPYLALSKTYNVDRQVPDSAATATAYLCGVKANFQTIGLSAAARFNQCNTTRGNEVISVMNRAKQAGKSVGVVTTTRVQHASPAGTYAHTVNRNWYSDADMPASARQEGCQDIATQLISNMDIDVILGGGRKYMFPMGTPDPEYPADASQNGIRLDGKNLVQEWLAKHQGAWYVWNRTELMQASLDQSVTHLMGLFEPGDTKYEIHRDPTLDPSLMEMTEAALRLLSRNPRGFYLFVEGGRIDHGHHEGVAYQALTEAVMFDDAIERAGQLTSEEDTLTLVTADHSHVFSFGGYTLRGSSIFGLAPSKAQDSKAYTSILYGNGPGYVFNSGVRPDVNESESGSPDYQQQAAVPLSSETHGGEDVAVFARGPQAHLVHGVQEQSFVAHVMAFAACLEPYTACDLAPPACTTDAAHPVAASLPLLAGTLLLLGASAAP
row,SMILES,inhibition
1,CC(C)(C)NC(=O)C(=O)NNC(=O)COc1ccccc1,39% (active)
2,Cc1cccc(NS(=O)(=O)c2cccc(C(=O)NNC(=O)c3ccccc3O)c2)c1,29.2% (active)
3,COc1ccc(O)c(/C=N/NC(=S)NCCc2ccccc2)c1,-91.2% (inactive)
4,O=C(NC1CCCCCC1)c1ccc(-n2cnnc2)cc1,-58.8% (inactive)
5,CCCCOc1cccc(C2/C(=C(\O)c3ccc4c(c3)OCCO4)C(=O)C(=O)N2CCN2CCOCC2)c1 (stereo not given),-90.6% (inactive)
6,Nc1c(N2CCCC2)cc(Cl)c2nonc12,41.3% (active)
7,O=C(NN1C(=O)/C(=C/c2ccc(O)c([N+](=O)[O-])c2)SC1=S)c1ccccc1Cl,38.9% (active)
8,Cc1ccc(S(=O)(=O)N(CC(=O)Nc2ccc(C)cc2C)C(=O)N2CCN(C)CC2)cc1,-55.4% (inactive)
9,CCC(OC(=O)C1=Cc2ccccc2OC1)C(=O)NC1CCCC1 (stereo not given),-52.5% (inactive)
10,Cc1ccc(-c2cc(C(=O)N/N=C/c3ccccc3O)n[nH]2)o1,39.3% (active)
11,O=C(COc1ccc2ccccc2c1Br)N1CCCCC1,-50.2% (inactive)
12,C/C(=N/NC(=O)c1ccc(Cn2cccn2)o1)c1cccc(NC(=O)c2ccncc2)c1,-101% (inactive)
13,Cc1[nH]n(-c2nc(-c3ccccc3F)cc(=O)[nH]2)c(=O)c1CCO,-39.7% (inactive)
14,O=C(O)C1OC(Oc2c(-c3ccc(O)c(O)c3)oc3cc(O)cc(O)c3c2=O)C(O)C(O)C1O (stereo not given),32.1% (active)
15,NC(CO)C(=O)NNCc1ccc(O)c(O)c1O (stereo not given),-60.9% (inactive)
